Measurements: PubChem BioAssay AID449762 (Southern Research Specialized Biocontainment Screening …, 2010)
Where “and” joins values, the source holds several entries; their conditions need not be identical. Equal entries are not always repeated. In all, about 330,000 compounds went through this assay and about 1,900 (0.58%) were called active. Another 4% or so got no clear call; they are omitted. A selection follows. Entries with a potency or affinity are not part of this list. Unmarked numbers belong to inactive results. No stated cut-off is given here; in the data, inconclusive means inhibition above about 70% without an active follow-up result; inactive means below that.

Test: M. tuberculosis growth inhibition, HTS (AID 449762);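 further: bacterial growth assessed after seven days of incubation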
Conditions: M. tuberculosis H37Rv growth inhibition, 7H9 media; at 25 µM; active compounds read high

Row | Compound | inhibition
1 | CC(C)Cc1nn2c(=O)cc(CSCC(=O)Nc3ccccc3F)nc2s1 | -6.22%
2 | Cc1cc(C(=O)CSc2ccc(Cl)cc2)cc(C)c1OC(=S)N(C)C | -12.1%
3 | Cc1ccc(N2C(=O)N(CC(=O)c3cc(C)ccc3C)C(=O)C2C)cc1 (configuration not stated) | 4.01%
4 | CCOc1ccc(NC(=S)NC(=O)c2cccnc2)c([N+](=O)[O-])c1 | 6.15%
5 | Cn1c(O)c(C=NCCN2CCNCC2)c(=O)n(C)c1=O | -6.91%
6 | O=c1[nH]c(=S)n(C2CCCCC2)c(O)c1C=NCCN1CCOCC1 | 4.57%
7 | O=C1N/C(=N\N=C\c2ccc3ncccc3c2)SC1Cc1ccc(SC(F)F)cc1 (configuration not stated) | -20.7%
8 | O=C(O)CC1S/C(=N/N=C/c2ccccn2)NC1=O (configuration not stated) | -2.11%
9 | O=S(=O)(NCc1ccccn1)c1ccc(Cl)s1 | 32.5%
10 | N/C(=N\OC(=O)Nc1ccccc1)c1ncc(C(F)(F)F)cc1Cl | -4.86%
11 | N/C(=N\OC(=O)Nc1ccc(Cl)cc1)c1ncc(C(F)(F)F)cc1Cl | 3.09%
12 | Cc1ccc(CNC(=O)CNC(=O)[C@@H]2Cc3ccccc3CN2C(=O)OC(C)(C)C)cc1 | 4.75%
13 | c1ccc(-c2cn(-c3ccccc3)c3[n+]2CCCS3)cc1 | -1.4%
14 | Cc1ccc(-c2cn(-c3ccccc3)c3[n+]2CCCS3)cc1 | 4.87% and -0.5%
15 | Cc1ccccc1CNC(=O)Nc1ccc(Cl)cc1 | 8.74%
16 | CCOC(=O)/C(=C/C=C/c1ccccc1)NC(=O)c1ccccc1 | 5.87%
17 | CCOC(=O)/C(=C\C=C\c1ccccc1)NC(=O)c1ccccc1 | -0.56%
18 | O=Cc1cccc(Oc2ccc([N+](=O)[O-])cc2[N+](=O)[O-])c1 | 6.01%
19 | Cc1nn(S(=O)(=O)N(C)C)c(C)c1CN1C(=O)c2ccccc2C1=O | -3.78%
20 | Cc1c(CN(C)C)c2c(n1Cc1ccccc1)C(=O)c1ccccc1-2 | -0.73%
21 | Cc1c(CN(C)C)c2c(n1C)C(=O)c1ccc(Br)cc1-2 | -6.76%
22 | CC(C)(C)[C@@H]1C=C(C(N)=O)O[C@H](OCc2ccc(CO)cc2)C1 | 3.59%
23 | CCn1cc(/C=N\NC(=O)c2c[nH]c3ccccc23)c(C)n1 | 4.35%
24 | COc1cccc2c(=S)c(CCC(C)=O)c(C)[nH]c12 | -1.19%
25 | O=C(c1ccccc1)N1N=C(c2ccc(F)cc2)CC1(O)C(F)(F)F (configuration not stated) | 14.8%

Row | Compound | inhibition
26 | O=C(c1ccccc1)N1N=C(c2ccccc2)CC1(O)C(F)(F)F (configuration not stated) | 17.4%
27 | COc1ccccc1C1CCN(Cc2ccc(Cl)c(Cl)c2)CC1 | 6.04%
28 | COc1ccccc1C1CCN(Cc2ccccc2)CC1 | -7.77%
29 | CCCn1c(=S)[nH]c2cc(C(=O)NCC3CCCO3)ccc2c1=O (configuration not stated) | -7.34%
30 | COc1ccc(C=Nc2cccc3c(=O)[nH][nH]c(=O)c23)c2ccccc12 | -1.04%
31 | COC(=O)N/N=C/c1cc(Br)ccc1O | -4.56%
32 | Cc1ccc(/C=N/NC(=O)C(=O)N/N=C/c2ccc(C)o2)o1 | -4.38%
33 | CC(C)NC(=S)N/N=C/c1ccc(C(C)(C)C)cc1 | 3.03%
34 | Cc1ccc(C)c(/C=N/NC(=S)NC(C)C)c1 | -0.52%
35 | COC(=O)c1nonc1NCn1nnc2ccccc21 | -13.7%
36 | Cc1ccccc1-n1c(-c2ccoc2)nc2ccccc2c1=O | 13.6%
37 | O=C(CCN1CCN(c2ccccc2F)CC1)Nc1ccc(F)cc1 | -1.83%
38 | S=c1[nH]nc(C2CCCCC2)n1/N=C/C=C/c1ccccc1 | 0.75%
39 | Cc1cc(C(=O)OCC(=O)N2CCc3ccccc32)c(C)o1 | 0.97%
40 | CC(C)(C)c1ccc(OCCC(=O)OCC(=O)NC2CC2)cc1 | -4.78%
41 | Cc1ccc(OCCC(=O)OCC(=O)NC(=O)NC2CCCC2)cc1 | 6.88%
42 | Cc1cc(=O)oc2c(C)c(OC(C)C(=O)NCC(O)c3ccccc3)ccc12 (configuration not stated) | 0.93%
43 | C[C@H](CO)N1C[C@H](C)[C@@H](CN(C)S(=O)(=O)c2ccc(F)cc2)Oc2c(NC(=O)NC3CCCCC3)cccc2C1=O | 6.78%
44 | CCOC(=O)C1CCCN(C2CCN(Cc3nc(-c4ccccc4)no3)CC2)C1 (configuration not stated) | -1.09%
45 | Cc1c(Nc2cc(=O)oc3ccccc23)c(=O)n(-c2ccccc2)n1C | -1.53%
46 | CCCCc1ccc(S(=O)(=O)NCCc2ccncc2)cc1 | 21.7%
47 | CCCc1ccc(S(=O)(=O)NCCc2ccncc2)cc1 | 2.76%
48 | CCC(C(=O)Nc1cccc(S(=O)(=O)N(C)c2ccccc2)c1)c1ccccc1 (configuration not stated) | -1.21%
49 | O=C(O)c1cccc(Nc2ccc([N+](=O)[O-])c3nonc23)c1 | 2.67%
50 | COc1cccc(Nc2c([N+](=O)[O-])cncc2[N+](=O)[O-])c1 | 65.1%

Row | Compound | inhibition
51 | O=C(COC(=O)CSc1ccc(F)cc1)NCc1ccco1 | -1.1%
52 | O=C(O)c1cccc(S(=O)(=O)Nc2cccc3ccccc23)c1 | 20.9%
53 | CCN(CC)CCOc1ccc2c(c1)C(=NO)c1cc(OCCN(CC)CC)ccc1-2 | 9.59%
54 | NC(N)=NN=C1c2ccccc2-c2ccccc21 | 6.09%
55 | O=C(Cc1cccc(NC(=O)C2CCN(C(=O)C3CCCC3)CC2)c1)Nc1cccc(C(=O)N2CCCC2)c1 | -2.63%
56 | CC(=O)Nc1ccc(NS(=O)(=O)c2ccc(-c3cnc(C4CC4)o3)cc2)cc1 | -1.71%
57 | COc1ccc(Cl)cc1S(=O)(=O)N(C)CC(=O)N1CCCC1 | 7.61%
58 | Cc1ccc(C)c(NC(=O)COc2coc(CN3CCc4ccccc43)cc2=O)c1 | 47.8%
59 | CCOC(=O)c1ccc(NC(=O)COc2coc(CN3CCc4ccccc43)cc2=O)cc1 | 34.3%
60 | COc1ccc(OC)c(NC(=O)Cn2cc(C#N)c3ccccc32)c1 | -1.64%
61 | Cc1ccc(S(=O)(=O)NC(=O)COc2ccccc2C)c(C)c1 | 0.6%
62 | O=C(CCC1CCCCC1)NC1=NCCS1 | -6.25%
63 | c1ccc(N/N=C2\CCCc3ccccc32)nc1 | 9.09%
64 | Cc1cc(NC2CCCCC2)nc2ccccc12 | 10%
65 | O=C(NNC(=O)C1CCN(C(=O)Nc2ccccc2)CC1)c1ccc([N+](=O)[O-])cc1 | -0.74%
66 | COc1cc(NC(=O)NNC(=O)c2cc3occc3n2C)cc(OC)c1OC | -1.55%
67 | O=C(Nc1ccc(OC(F)F)cc1)c1ncc(Cl)c(Cl)c1Cl | 3.27%
68 | Cc1ccc(CS(=O)(=O)c2ncc(Cl)c(C(=O)Nc3ccc(OC(F)F)cc3)n2)cc1 | 1.02%
69 | CCCCN(C(=O)c1c(CC)noc1C)c1c(N)n(CCCC)c(=O)[nH]c1=O | -5.14%
70 | COc1cccc(CNC(=O)c2nnn(CC(=O)Nc3ccc4c(c3)OCO4)c2N)c1 | -1.11%
71 | CCOC(=O)c1ccc(Oc2nc(N(C)C)nc(N(C)C)n2)cc1 | 17%
72 | CCOC(=O)c1ccc(Oc2nc(OC)nc(N(C)C)n2)cc1 | 4.44%
73 | CCc1nnc(N/N=C/c2ccccc2F)n1N | 31.3%
74 | CCc1nnc(N/N=C/c2cc(Br)c(O)cc2O)n1N | 0.32%
75 | CCN(CCn1cccn1)Cc1nc(-c2ccc(C(=O)OC)cc2)no1 | 24%

Row | Compound | inhibition
76 | COC(=O)c1ccc(-c2noc(CN(Cc3ccncc3)CC3CCCO3)n2)cc1 (configuration not stated) | 41.2%
77 | O=C(CSc1nnnn1C1CCCC1)N1CCOCC1 | -0.48%
78 | COc1ccc(NC(=O)CCN2CCN(S(=O)(=O)c3cc(Cl)ccc3Cl)CC2)cc1 | -9.19%
79 | Fc1ccccc1Oc1nc(-c2ccncc2)nc2ccccc12 | 4.31%
80 | O=C(N/N=C/c1c(O)n(Cc2ccccc2)c(=O)[nH]c1=O)c1ccccc1O | 14.7%
81 | CC(=O)Nc1nc2ccccc2[nH]1 | -2.83%
82 | O=C(Nc1nc2ccccc2[nH]1)C1CC1 | -4.47%
83 | O=C1CCCCC(=O)N(c2ccccc2)c2ccccc21 | 4.12%
84 | O=C1CC(=O)N(c2ccccc2)c2ccccc21 | 8.88%
85 | COC(=O)c1ccsc1NC(=O)CCS(=O)(=O)c1ccc(Cl)cc1 | -2.4%
86 | CCCCNC(=O)CSc1nc2c(sc(=S)n2-c2cc(Cl)ccc2OC)c(=O)[nH]1 | 2.82%
87 | CCOc1ccc(OCCC(=O)OCC(=O)Nc2ccc(N3CCOCC3)cc2)cc1 | 8.74%
88 | C=CCNCc1ccccc1[N+](=O)[O-] | 15%
89 | Cc1c(C#N)c2ncnc(-c3ccccc3)c2n1-c1ccccc1 | -23.1%
90 | COc1cccc2c1-c1c(O)cccc1C2=O | 6.4%
91 | COC(=O)c1cc(C#N)c(=O)[nH]c1C | 4.68%
92 | O=C(CSc1c(Cl)cccc1Cl)N1CCC(c2nc3ccccc3s2)CC1 | 6.33%
93 | O=C(CSc1ccc(F)cc1)N1CCC(c2nc3ccccc3s2)CC1 | 3.87%
94 | CN1CCC(OC(=O)COc2ccccc2)CC1 | -3.85%
95 | Cc1ccc2c(c1)N(C(=O)CCC(=O)N1CCOCC1)CCO2 | -0.82%
96 | O=S(=O)(c1cccs1)n1cccn1 | 0.03%
97 | O=S(=O)(Nc1ccccn1)c1cccs1 | -1.52%
